Results from PubChem BioAssay (EPA / NIEHS).
Inconclusive results are not listed. Activity calls are given as the source filed them. Rule for the calls, unless noted: active = hit-call score of the fitted dose curve at least 0.9, where 1 is the maximum; inactive = score below 0.9.

Legend:
[1] = molecular target: Aryl hydrocarbon receptor (Homo sapiens) (UniProt P35869); assay: ATG_Ahr_CIS: Attagene CIS-FACTORIAL HepG2 Assay for human Aryl Hydrocarbon Receptor (Ahr) (AID 2282930); details: HepG2 AhR cis-factorial reporter transcription; actives raise or lower the signal
Sequence of Aryl hydrocarbon receptor (Homo sapiens) (P35869 whole entry, looked up): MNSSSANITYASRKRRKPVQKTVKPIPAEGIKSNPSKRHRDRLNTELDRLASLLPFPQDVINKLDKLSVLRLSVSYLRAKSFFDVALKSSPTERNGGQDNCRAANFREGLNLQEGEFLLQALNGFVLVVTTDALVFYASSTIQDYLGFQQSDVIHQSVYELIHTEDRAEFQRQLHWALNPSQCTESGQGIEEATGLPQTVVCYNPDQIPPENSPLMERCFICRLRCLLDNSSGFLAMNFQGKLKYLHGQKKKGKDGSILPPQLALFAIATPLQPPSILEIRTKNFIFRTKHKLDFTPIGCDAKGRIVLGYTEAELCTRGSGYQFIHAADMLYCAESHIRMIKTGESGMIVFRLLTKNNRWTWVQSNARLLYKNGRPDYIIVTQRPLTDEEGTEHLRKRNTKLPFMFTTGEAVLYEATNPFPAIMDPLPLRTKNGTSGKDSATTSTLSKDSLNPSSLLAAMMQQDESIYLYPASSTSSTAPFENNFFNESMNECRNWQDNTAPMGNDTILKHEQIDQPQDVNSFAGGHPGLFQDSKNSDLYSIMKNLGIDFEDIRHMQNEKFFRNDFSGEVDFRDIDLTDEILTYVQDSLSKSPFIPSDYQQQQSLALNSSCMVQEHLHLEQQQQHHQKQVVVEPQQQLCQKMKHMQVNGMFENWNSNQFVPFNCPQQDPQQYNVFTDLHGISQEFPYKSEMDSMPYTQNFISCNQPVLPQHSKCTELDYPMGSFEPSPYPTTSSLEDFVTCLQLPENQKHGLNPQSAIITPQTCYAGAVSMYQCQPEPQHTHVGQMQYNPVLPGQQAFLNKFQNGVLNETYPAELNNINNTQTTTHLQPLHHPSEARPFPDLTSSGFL
Method in brief: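 Endogenous factor activity is tracked through cis-promoter reporter units transfected into HepG2 cells. Transcript levels at 24 h are read by fluorescent RT-PCR and capillary electrophoresis, with activity in either direction scored relative to DMSO.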

[2] = ATG_M_19_CIS: Attagene CIS-FACTORIAL HepG2 Assay for M19 Transcription Factor (Internal Marker) (AID 2282939); details: HepG2 Attagene CIS-FACTORIAL M19 internal marker reporter; actives raise or lower the signal
Method in brief: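 HepG2 cells transiently transfected with cis-regulated multiplexed reporter units, dosed 24 h. Reporter mRNA quantified by RT-PCR and capillary electrophoresis; internal background marker fitted bidirectionally versus DMSO.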

[3] = ATG_FoxO_CIS: Attagene CIS-FACTORIAL HepG2 Assay for human Forkhead box O (FoxO) (AID 2282943); details: HepG2 Attagene cis-reporter, FoxO element, mRNA; actives raise or lower the signal
Method in brief: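 Transfected HepG2 reporter cells exposed to test chemical for 24 h; reporter RNA measured by reverse transcription, PCR and fluorescent capillary electrophoresis; curves fitted for increases and decreases against DMSO.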

[4] = molecular target: Hepatocyte nuclear factor 6 (Homo sapiens) (UniProt Q9UBC0); assay: ATG_HNF6_CIS: Attagene CIS-FACTORIAL HepG2 Assay for human Hepatocyte Nuclear Factor 6 (HNF6) (AID 2282952); details: HepG2 Attagene cis-factorial HNF6 reporter transcription; actives raise or lower the signal
Sequence of Hepatocyte nuclear factor 6 (Homo sapiens) (Q9UBC0 whole entry, looked up, the tested form may be a part): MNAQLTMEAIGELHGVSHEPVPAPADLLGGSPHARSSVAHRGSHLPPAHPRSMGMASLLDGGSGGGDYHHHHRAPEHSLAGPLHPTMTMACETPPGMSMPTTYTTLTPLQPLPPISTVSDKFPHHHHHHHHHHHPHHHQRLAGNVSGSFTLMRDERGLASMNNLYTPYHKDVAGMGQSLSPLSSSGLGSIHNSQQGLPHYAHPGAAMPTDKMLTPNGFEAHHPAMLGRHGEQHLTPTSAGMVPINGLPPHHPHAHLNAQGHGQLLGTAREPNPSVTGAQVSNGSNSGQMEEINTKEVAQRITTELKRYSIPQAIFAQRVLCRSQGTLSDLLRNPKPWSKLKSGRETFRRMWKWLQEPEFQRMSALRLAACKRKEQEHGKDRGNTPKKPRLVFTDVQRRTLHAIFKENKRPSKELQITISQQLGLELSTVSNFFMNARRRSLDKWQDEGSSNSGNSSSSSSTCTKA
Method in brief: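 Reporter mRNA induction or loss in HepG2 after 24 h exposure; transient cis-MRTU transfection; fragments quantified by capillary electrophoresis; bidirectional analysis, DMSO as negative control.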

[5] = ATG_PBREM_CIS: Attagene CIS-FACTORIAL HepG2 Assay for human Phenobarbital-responsive Enhancer Module (PBREM) (AID 2282955); details: HepG2 PBREM cis-reporter, Attagene multiplexed transcription; actives raise or lower the signal
Method in brief: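 HepG2 cells transiently transfected with multiple cis-regulated reporter transcription units; endogenous factor activity at the PBREM element measured as reporter mRNA 24 h after dosing, via RT-PCR and capillary electrophoresis of fluorescent fragments; bidirectional fitting versus DMSO.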

[6] = molecular target: Transcription factor Sp1 (Homo sapiens) (UniProt P08047); assay: ATG_Sp1_CIS: Attagene CIS-FACTORIAL HepG2 Assay for human Specificity Protein 1 (Sp1) (AID 2282961); details: HepG2 Sp1 cis-reporter transcription, actives raise or lower the signal
Sequence of Transcription factor Sp1 (Homo sapiens) (P08047 whole entry, looked up): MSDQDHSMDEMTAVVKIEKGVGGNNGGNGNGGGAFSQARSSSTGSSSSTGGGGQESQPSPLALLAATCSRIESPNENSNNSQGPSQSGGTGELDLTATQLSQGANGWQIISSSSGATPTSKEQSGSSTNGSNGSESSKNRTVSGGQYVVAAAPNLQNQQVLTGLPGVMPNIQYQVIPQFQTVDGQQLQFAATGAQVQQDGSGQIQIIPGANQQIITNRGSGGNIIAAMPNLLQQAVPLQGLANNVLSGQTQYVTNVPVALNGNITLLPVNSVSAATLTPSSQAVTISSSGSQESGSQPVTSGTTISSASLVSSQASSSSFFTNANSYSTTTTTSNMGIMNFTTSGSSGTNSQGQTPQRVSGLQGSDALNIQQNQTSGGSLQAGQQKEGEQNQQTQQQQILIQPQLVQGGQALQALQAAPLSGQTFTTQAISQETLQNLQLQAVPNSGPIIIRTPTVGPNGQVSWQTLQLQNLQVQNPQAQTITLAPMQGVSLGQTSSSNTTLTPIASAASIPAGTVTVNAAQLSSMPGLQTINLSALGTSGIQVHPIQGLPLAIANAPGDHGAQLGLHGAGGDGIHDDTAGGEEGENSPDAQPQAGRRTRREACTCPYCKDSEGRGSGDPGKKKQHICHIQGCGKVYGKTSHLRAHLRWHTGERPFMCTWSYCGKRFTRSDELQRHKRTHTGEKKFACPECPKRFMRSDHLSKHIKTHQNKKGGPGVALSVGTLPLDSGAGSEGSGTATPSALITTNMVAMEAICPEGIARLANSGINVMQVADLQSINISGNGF
Method in brief: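 HepG2 cells transiently transfected with multiple reporter transcription units driven by cis-regulatory elements; Sp1-responsive reporter mRNA measured 24 h after dosing by RT-PCR and capillary electrophoresis fluorescence, fitted bidirectionally against DMSO baseline.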

[7] = ATG_SREBP_CIS: Attagene CIS-FACTORIAL HepG2 Assay for human Sterol Regulatory Element Binding (SREBP) (AID 2282962); details: HepG2 Attagene cis-factorial SREBP reporter, mRNA; actives raise or lower the signal
Method in brief: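 Transfected HepG2 (cis-regulated reporter library, endogenous TFs) → compound 24 h → total RNA → oligo(dT) RT → reporter-specific PCR → FAM primer extension, HpaI cut → CE fluorescence. Fit bidirectional vs DMSO.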

[8] = ATG_TA_CIS: Attagene CIS-FACTORIAL HepG2 Assay for human TA Basal Promoter (AID 2282964); details: HepG2 Attagene CIS-factorial TA basal promoter reporter; actives raise or lower the signal
Method in brief: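 HepG2 cells transiently transfected with multiple reporter units under cis promoter elements, reporting endogenous transcription factor activity; this endpoint tracks the TA basal promoter as background control. Reporter mRNA after 24 h dosing measured by RT-PCR/capillary electrophoresis; bidirectional fits versus DMSO.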

[9] = ATG_TCF_b_cat_CIS: Attagene CIS-FACTORIAL HepG2 Assay for human T-Cell-Factor with beta-catenin (TCF/b-cat) (AID 2282965); details: HepG2 TCF/beta-catenin cis-reporter transcription, actives raise or lower the signal
Method in brief: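 Cells of the HepG2 line carry transiently transfected reporter units whose promoters respond to endogenous factors. Twenty-four hours post-dosing, reporter mRNA induction is measured by fluorescent RT-PCR and capillary electrophoresis, with DMSO as baseline.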

[10] = ATG_TAL_CIS: Attagene CIS-FACTORIAL HepG2 Assay for human TAL Basal Promoter (AID 2282966); details: HepG2 Attagene cis-factorial TAL promoter reporter; actives raise or lower the signal;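 note: background control endpoint measuring basal TAL promoter reporter mRNA not a specific factor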
Method in brief: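 Readout: reporter mRNA, fluorescence by CE. System: HepG2, transient multi-reporter transfection, endogenous TF activity. Exposure: 24 h. Analysis: bidirectional, DMSO-normalized; background control.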

[11] = ATG_TGFb_CIS: Attagene CIS-FACTORIAL HepG2 Assay for human Transforming Growth Factor (TGF) (AID 2282967); details: HepG2 Attagene CIS TGFb reporter, mRNA transcription; actives raise or lower the signal
Method in brief: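 HepG2 cells transiently transfected with cis-promoter-driven multiple reporter units measure endogenous TF activity; reporter mRNA quantified at 24 h by RT-PCR, FAM labeling, HpaI digestion and capillary electrophoresis. Bidirectional fit vs DMSO.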

[12] = molecular target: X-box-binding protein 1 (Homo sapiens) (UniProt P17861); assay: ATG_Xbp1_CIS: Attagene CIS-FACTORIAL HepG2 Assay for human X-box Binding Protein 1 (XBP1) (AID 2282972); details: HepG2 XBP1 cis-element reporter, Attagene multiplex; actives raise or lower the signal
Sequence of X-box-binding protein 1 (Homo sapiens) (P17861 whole entry, looked up): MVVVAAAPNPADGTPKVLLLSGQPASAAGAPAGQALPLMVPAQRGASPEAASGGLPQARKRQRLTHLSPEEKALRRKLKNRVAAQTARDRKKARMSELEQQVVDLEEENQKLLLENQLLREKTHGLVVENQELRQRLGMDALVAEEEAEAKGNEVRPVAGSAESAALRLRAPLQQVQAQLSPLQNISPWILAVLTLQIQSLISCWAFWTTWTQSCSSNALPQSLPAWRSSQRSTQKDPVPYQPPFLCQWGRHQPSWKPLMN
Method in brief: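 HepG2, transient MRTU transfection (cis-promoter driven), 24 h compound exposure. Total RNA → oligo(dT) RT → PCR → 6-FAM labeling → HpaI cut → CE. Bidirectional fit vs DMSO.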

[13] = molecular target: Transcriptional activator Myb (Homo sapiens) (UniProt P10242); assay: ATG_Myb_CIS: Attagene CIS-FACTORIAL HepG2 Assay for human Myeloblastosis (Myb) Proto-Oncogene Transcription Factor (AID 2282986); details: HepG2 Attagene CIS-FACTORIAL Myb reporter transcription; actives raise or lower the signal
Sequence of Transcriptional activator Myb (Homo sapiens) (P10242 whole entry, looked up): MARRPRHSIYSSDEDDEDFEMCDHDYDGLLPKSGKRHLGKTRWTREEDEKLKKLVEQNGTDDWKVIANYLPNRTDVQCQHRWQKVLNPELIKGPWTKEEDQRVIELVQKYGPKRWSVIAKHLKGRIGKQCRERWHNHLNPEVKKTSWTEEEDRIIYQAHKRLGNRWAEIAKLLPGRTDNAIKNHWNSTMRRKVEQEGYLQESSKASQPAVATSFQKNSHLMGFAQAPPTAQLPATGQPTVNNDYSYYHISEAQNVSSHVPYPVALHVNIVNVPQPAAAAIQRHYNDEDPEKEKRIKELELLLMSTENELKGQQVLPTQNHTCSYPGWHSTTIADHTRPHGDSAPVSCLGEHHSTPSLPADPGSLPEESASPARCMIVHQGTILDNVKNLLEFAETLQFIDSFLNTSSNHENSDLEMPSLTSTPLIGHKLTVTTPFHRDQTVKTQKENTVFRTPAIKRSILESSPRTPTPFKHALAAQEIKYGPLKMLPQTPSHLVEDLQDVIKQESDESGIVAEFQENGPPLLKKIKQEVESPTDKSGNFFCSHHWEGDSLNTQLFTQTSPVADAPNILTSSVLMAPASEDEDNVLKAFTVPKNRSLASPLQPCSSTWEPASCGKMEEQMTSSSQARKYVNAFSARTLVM
Method in brief: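 HepG2 cells were transiently transfected with cis-regulated multiple reporter transcription units reflecting endogenous Myb activity, then exposed to compound for 24 hours. Reporter mRNA was measured by RT-PCR with capillary electrophoresis; bidirectional fitting versus DMSO baseline.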

[14] = molecular target: Nuclear respiratory factor 1 (Homo sapiens) (UniProt Q16656); assay: ATG_NRF1_CIS: Attagene CIS-FACTORIAL HepG2 Assay for human Nuclear Respiratory Factor 1 (NRF1) Orphan Gene (AID 2282987); details: HepG2 NRF1 cis-element reporter, Attagene multiplex; actives raise or lower the signal
Sequence of Nuclear respiratory factor 1 (Homo sapiens) (Q16656 whole entry, looked up): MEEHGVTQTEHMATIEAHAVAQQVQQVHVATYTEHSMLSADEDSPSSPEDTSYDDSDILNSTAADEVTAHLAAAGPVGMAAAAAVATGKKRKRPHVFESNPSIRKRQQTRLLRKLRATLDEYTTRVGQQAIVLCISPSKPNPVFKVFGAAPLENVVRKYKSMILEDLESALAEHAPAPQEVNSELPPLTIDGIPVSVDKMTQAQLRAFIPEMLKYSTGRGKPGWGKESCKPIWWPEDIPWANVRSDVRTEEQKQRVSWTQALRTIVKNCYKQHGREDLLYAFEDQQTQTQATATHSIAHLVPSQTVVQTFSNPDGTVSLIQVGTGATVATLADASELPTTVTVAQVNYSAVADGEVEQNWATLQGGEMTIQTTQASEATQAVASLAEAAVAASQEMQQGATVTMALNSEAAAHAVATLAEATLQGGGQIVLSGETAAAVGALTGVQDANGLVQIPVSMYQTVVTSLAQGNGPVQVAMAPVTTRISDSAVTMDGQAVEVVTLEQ
Method in brief: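 HepG2 cells transiently transfected with multiple reporter transcription units under cis-regulatory promoter control, so endogenous transcription-factor activity is read. After 24 h compound exposure, reporter mRNA quantified by RT-PCR, fluorescent labelling, HpaI digestion and capillary electrophoresis; bidirectional fitting versus DMSO.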

[15] = ATG_NFI_CIS: Attagene CIS-FACTORIAL HepG2 Assay for human Nuclear Factor I (NFI) (AID 2282989); details: HepG2 cis-regulatory reporter, NFI response element transcription; actives raise or lower the signal
Method in brief: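 Endogenous TF activity in HepG2 cells transiently transfected with cis-element-driven multiplexed reporter units, read 24 h after dosing. Reporter mRNA quantified by RT-PCR, 6-FAM labelling, HpaI digestion and capillary electrophoresis; bidirectional fit versus DMSO.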

[16] = ATG_NF_kB_CIS: Attagene CIS-FACTORIAL HepG2 Assay for human Nuclear Factor Kappa B (NF-kB) (AID 2282991); details: HepG2 Attagene cis-factorial NF-kB reporter mRNA; actives raise or lower the signal
Method in brief: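 HepG2 cells transiently transfected with multiplexed cis-element reporter units measuring endogenous transcription factor activity; reporter mRNA read 24 h after dosing by RT-PCR, fluorescent labelling, HpaI digestion and capillary electrophoresis. Bidirectional fit against DMSO baseline.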

[17] = ATG_Oct_MLP_CIS: Attagene CIS-FACTORIAL HepG2 Assay for human Octamer-Binding Transcription Factor (Oct) (AID 2282993); details: HepG2 Attagene cis-factorial Oct reporter, mRNA; actives raise or lower the signal
Method in brief: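 HepG2 cells transiently transfected with cis-element-driven reporter transcription units (endogenous TF activity); 24 h compound exposure. Reporter mRNA quantified by RT-PCR, 6-FAM labelling, HpaI digestion and capillary electrophoresis; bidirectional fit versus DMSO baseline.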

[18] = ATG_VDRE_CIS: Attagene CIS-FACTORIAL HepG2 Assay for human Vitamin D Receptor Element (VDRE) (AID 2282968); details: HepG2 VDRE cis-reporter transcription, actives raise or lower the signal
Method in brief: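 Transiently transfected HepG2 cells carrying cis-regulated reporter transcription units were exposed for 24 h. Reporter mRNA was measured by RT-PCR with fluorescent labelling and capillary electrophoresis, and fitted in both directions against DMSO.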

[19] = molecular target: Nuclear receptor subfamily 1 group I member 2 (Homo sapiens) (UniProt O75469); assay: ATG_PXR_TRANS: Attagene TRANS-FACTORIAL HepG2 Assay for human Pregnane X Receptor (PXR) (AID 2283008; active = hit-call score of the fitted dose curve at least 0.9, where 1 is the maximum)
Sequence of Nuclear receptor subfamily 1 group I member 2 (Homo sapiens) (O75469 whole entry, looked up, the tested form may be a part): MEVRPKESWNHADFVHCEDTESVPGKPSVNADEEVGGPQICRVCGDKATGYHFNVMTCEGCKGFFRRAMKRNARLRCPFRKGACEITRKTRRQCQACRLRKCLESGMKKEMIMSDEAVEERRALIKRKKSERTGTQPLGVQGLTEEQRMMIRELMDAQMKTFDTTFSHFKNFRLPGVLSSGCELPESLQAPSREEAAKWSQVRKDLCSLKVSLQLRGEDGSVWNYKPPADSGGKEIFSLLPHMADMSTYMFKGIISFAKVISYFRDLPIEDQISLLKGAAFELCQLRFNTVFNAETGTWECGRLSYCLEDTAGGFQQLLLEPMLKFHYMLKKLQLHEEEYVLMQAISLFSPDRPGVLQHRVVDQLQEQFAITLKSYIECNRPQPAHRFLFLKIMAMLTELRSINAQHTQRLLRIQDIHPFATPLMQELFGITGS
Method in brief: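 Read-out is fluorescence of labelled reporter cDNA fragments separated by capillary electrophoresis after RT-PCR and HpaI digestion. Source: HepG2 cells carrying PXR-GAL4/UAS reporter constructs, treated 24 h; activity fitted upward relative to DMSO.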

[20] = molecular target: Peroxisome proliferator-activated receptor gamma (Homo sapiens) (UniProt P37231); assay: ATG_PPARg_TRANS: Attagene TRANS-FACTORIAL HepG2 Assay for human Peroxisome Proliferator-activated Receptor-gamma (PPARg) (AID 2283007; active = hit-call score of the fitted dose curve at least 0.9, where 1 is the maximum)
Sequence of Peroxisome proliferator-activated receptor gamma (Homo sapiens) (P37231 whole entry, looked up, the tested form may be a part): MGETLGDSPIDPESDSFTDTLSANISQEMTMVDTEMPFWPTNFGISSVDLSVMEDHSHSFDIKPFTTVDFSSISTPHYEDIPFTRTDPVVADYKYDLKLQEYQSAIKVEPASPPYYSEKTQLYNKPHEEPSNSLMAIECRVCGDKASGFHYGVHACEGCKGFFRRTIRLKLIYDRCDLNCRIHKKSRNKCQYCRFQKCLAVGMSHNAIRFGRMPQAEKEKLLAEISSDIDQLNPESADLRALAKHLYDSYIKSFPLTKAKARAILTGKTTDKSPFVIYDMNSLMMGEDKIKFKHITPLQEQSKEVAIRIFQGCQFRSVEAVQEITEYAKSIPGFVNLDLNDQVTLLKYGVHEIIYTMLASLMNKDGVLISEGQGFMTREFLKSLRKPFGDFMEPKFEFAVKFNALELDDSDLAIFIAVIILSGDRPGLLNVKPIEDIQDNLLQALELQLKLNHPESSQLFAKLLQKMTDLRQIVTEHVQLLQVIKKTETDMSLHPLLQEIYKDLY
Method in brief: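 HepG2 cells transiently transfected with multiplexed GAL4-UAS reporter units and exogenous chimeric NR-Gal4 proteins; reporter mRNA quantified after 24 h compound exposure by RT-PCR, fluorescent labelling, HpaI digestion and capillary electrophoresis; gain-of-signal fitted versus DMSO baseline.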

Measured: AC50

C=Cc1cccc(CCl)c1
active: [6] 25.5 µM | [12] 38.5 µM | [17] 46.2 µM
not listed: [18] | [19] | [20]
inactive: all other assays above

O=C(O)CCCc1ccc(N(CCCl)CCCl)cc1
active: [9] 143 µM
not listed: [5] | [20]
inactive: all other assays above

ClCCCCCCCl
not listed: [19] | [20]
inactive: all other assays above

CC1(C)C(=O)NC(=O)NC1=O
inactive: all assays above

Nc1ccc(Cl)c(Cl)c1
not listed: [12]
inactive: all other assays above

CC(C)(C)C(=O)CCl
active: [20] 25.7 µM
not listed: [1] | [5]
inactive: all other assays above

CCC(C)c1cc([N+](=O)[O-])cc([N+](=O)[O-])c1OC(=O)C=C(C)C (stereo not given)
active: [3] 57.3 µM | [6] 26.2 µM | [8] 100 µM | [9] 31.8 µM | [18] 0.86 µM | [12] 27.2 µM | [15] 25.5 µM | [17] 25.8 µM | [20] 1.05 µM | [19] 1.6 µM
inactive: [1] | [4] | [5] | [7] | [10] | [11] | [13] | [14] | [16]

O=[N+]([O-])C=Cc1ccccc1
active: [3] 33.4 µM | [6] 21.2 µM | [9] 18.9 µM | [18] 10.7 µM | [12] 20.3 µM | [13] 22.9 µM | [14] 38.5 µM | [15] 18.6 µM | [16] 34.7 µM | [17] 18.5 µM | [20] 8.83 µM | [19] 8.62 µM
inactive: [2] | [4] | [5] | [7] | [8] | [10] | [11]

CC1CCC(=O)O1 (stereo not given)
not listed: [1] | [5] | [20]
inactive: all other assays above
